Assay outcomes (PubChem)
Beta cell apopt – blocks beta cell apoptosis; protection from apoptosis, % (no concentration beside the values); INS-1E cytokine-induced death, ATP luminescence, 48 h; percent of positive-control rescue, neutral wells zero; 0.8% of 300,000 active;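 active = Every replicate reaches about 75%, or at least half do and their mean reaches it too, limit read from the data; inconclusive = At least half of replicates reach the limit but their mean does not; inactive = Under half of replicates reach the limit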;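 note: 0% = cytokine-treated negative control wells and 100% = positive control rescue; higher means more ATP so stronger rescue from cytokine killing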
Calb FLC – C. albicans growth modulation with fluconazole; C. albicans CaCi-2 (fluconazole-resistant clinical isolate) + fluconazole, Alamar Blue growth, 48 h; growth inhibition, % (no concentration beside the values); 0.57% of 300,000 active; AID 1979;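 active = growth inhibition above about 58% in most replicates, limit read from the data, passing the limit was not always enough; inconclusive = exactly half the replicates above a set limit; inactive = most replicates below a set limit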;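 note: all wells also contain fluconazole at 8 µg/ml as a sub-toxic cotreatment; 0% = median of DMSO wells and 100% = median of geldanamycin control wells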
CSC inhib – blocks cancer stem cells. inhibition, % at 7.5 µM. cancer stem cell-like cells viability, luminescence. AID 2717. 1.1% of 300,000 active; in the data active = inhibition above about 75%; inconclusive = no clear call, values can overlap the other calls; tested in HMLE shEcad cells
PfHsp90 yeast 2 – inhibits growth of yeast expressing Plasmodium falciparum Hsp90. inhibition, % at 9.4 µM. AID 504621. S. cerevisiae expressing PfHsp90, BacTiter-Glo ATP, 48 h; yeast lacking PDR1 and PDR3 efflux regulators. 0.32% of 310,000 active;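 active = every replicate shows inhibition above about 80%, whatever the replicate mean, limit read from the data; inconclusive = mean inhibition reaches the set limit but some replicate falls short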;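 note: 0% = DMSO neutral controls and 100% = 20 µM radicicol positive controls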
Shn3 inh set2 – Schnurri-3 reporter inhibition in Clone20 osteoblasts | Clone20 osteoblast Shn3 3'UTR firefly luciferase, 24 h | inhibition, % at 12.5 µM | 0.52% of 360,000 active;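 active = mean inhibition of at least 75% with every replicate also reaching 75%; inconclusive = mean inhibition at least 75% but some replicate below; inactive = mean inhibition below 75%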;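 note: 0% = median of neutral control wells and 100% = pilot-screen positive control compound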
The depositor's hits bear a star. In the library only some 2.2% were active in any assay of this set; here they are far more common.

Screening Oc1c(Br)cc(Br)cc1Br returned Beta cell apopt -1, CSC inhib -10, PfHsp90 yeast 2 -15 and Shn3 inh set2 -24.
Screening CC(=O)O[C@H]1C[C@@H]2OC3C=C(C)CCC3(C)[C@@]1(C)[C@@]21CO1 (some centres not stated) returned PfHsp90 yeast 2 inconclusive and Shn3 inh set2 98*.
COc1cccc(-c2sc3ccccc3c2-c2ccc(OCCN3CCOCC3)cc2)c1 was read as Beta cell apopt -10, CSC inhib 104*, PfHsp90 yeast 2 23 and Shn3 inh set2 27.
For CCCCCCn1c(O)c(C=NC2CCCCC2N)c(=O)[nH]c1=O (configuration not stated) the results were Beta cell apopt -5, Calb FLC 14 and CSC inhib 83*.
For O=C(CCN1CCCCC1)Nc1ccc(Cl)cc1C(=O)c1ccccc1 the results were Beta cell apopt -5, Calb FLC -6, CSC inhib -2, PfHsp90 yeast 2 7 and Shn3 inh set2 9.
For C=CCCC1(C2=CCCCC2)C(=O)NC(=O)NC1=O the results were PfHsp90 yeast 2 9 and Shn3 inh set2 -5.
For NS(=O)(=O)c1ccc(N=Cc2c(O)n(C3CCCCC3)c(=O)n(C3CCCCC3)c2=O)cc1 the results were Beta cell apopt 1, Calb FLC inconclusive, CSC inhib 90*, PfHsp90 yeast 2 -6 and Shn3 inh set2 26.
`O=C(CN1CCCC1)Nc1ccc(Cl)cc1C(=O)c1ccccc1` gave Beta cell apopt 17, Calb FLC 6, CSC inhib 85*, PfHsp90 yeast 2 -27 and Shn3 inh set2 7.
Screening COC1CC2C=C(C)C=CC=CC(=O)NC(c3ccccc3)CC=CCCC(O)CC(=O)C2=C1O (configuration not stated) returned Shn3 inh set2 98*.
For C[C@@H]1O[C@@H](O[C@H]2C[C@@H](O)[C@]3(CO)[C@@H]4C(CC[C@]3(O)C2)[C@@]2(O)CC[C@H](C3COC(=O)C3)[C@@]2(C)C[C@H]4O)[C@H](O)[C@H](O)[C@H]1O (some centres not stated) the results were Beta cell apopt 0, CSC inhib 83*, PfHsp90 yeast 2 -10 and Shn3 inh set2 -27.
Screening CN1CCN(c2ccc([N+](=O)[O-])c3no[n+]([O-])c23)CC1 returned Beta cell apopt 107*, Calb FLC 8, CSC inhib 104*, PfHsp90 yeast 2 -263 and Shn3 inh set2 97*.
`CN1/C(=C\C=C\C2=[N+](C)c3ccc4ccccc4c3C2(C)C)C(C)(C)c2ccccc21` gave Beta cell apopt 100* and CSC inhib 115*.
`CC(C)CN1CCN(Cc2ccc(F)cc2Cl)CC1CCO` (configuration not stated) gave Beta cell apopt -6, Calb FLC 0, CSC inhib 14 and PfHsp90 yeast 2 15.
Screening O=C(N/N=C/c1c(O)n(CCC2=CCCCC2)c(=S)[nH]c1=O)c1ccccc1 returned Beta cell apopt -1, Calb FLC 98*, CSC inhib 29, PfHsp90 yeast 2 0 and Shn3 inh set2 6.
`Oc1c(Cl)cc(Cl)cc1CN1CCN(Cc2ccccc2)CC1` gave Beta cell apopt -2, Calb FLC -5, CSC inhib 5, PfHsp90 yeast 2 1 and Shn3 inh set2 -5.
Screening COc1ccc(OC)c(N2C(=O)/C(=C/c3ccco3)C(=O)NC2=S)c1 returned Beta cell apopt -3, Calb FLC -2 and CSC inhib -9.
For O=c1[nH]c2ccccc2n1C1CCN(C(c2cccs2)c2nnnn2Cc2ccccc2)CC1 (configuration not stated) the results were Shn3 inh set2 85*.
CCC(C)/C=C(C)/C=C/C1=CC2=C(Cl)C(=O)C(C)(OC(C)=O)C(=O)C2=CO1 (configuration not stated) was read as Calb FLC 1, CSC inhib -9, PfHsp90 yeast 2 11 and Shn3 inh set2 8.
CCCC1COC(Cn2cncn2)(c2ccc(Cl)cc2Cl)O1 (configuration not stated) was read as Calb FLC 11, CSC inhib -1, PfHsp90 yeast 2 107* and Shn3 inh set2 12.
COC[C@H]1OC(=O)c2coc3c2[C@@]1(C)C1=C(C3=O)[C@@H]2CCC(=O)[C@@]2(C)C[C@H]1OC(C)=O was read as PfHsp90 yeast 2 106* and Shn3 inh set2 5.
`N#CCP(=S)(c1ccccc1)c1ccccc1` gave Beta cell apopt -4, Calb FLC 0, CSC inhib 0, PfHsp90 yeast 2 -13 and Shn3 inh set2 -21.
For COc1cc2[nH]c(C(=O)N3CCC4(CC3)OCCO4)cc2c(OC)c1OC the results were Beta cell apopt 2, Calb FLC -5, CSC inhib -9, PfHsp90 yeast 2 -5 and Shn3 inh set2 -1.
For Oc1c(Cl)cccc1Cc1cc(Cl)cc(Cl)c1O the results were PfHsp90 yeast 2 109* and Shn3 inh set2 26.
`COc1cc2c(cc1/C=C/[N+](=O)[O-])OCO2` gave Calb FLC 30, PfHsp90 yeast 2 106* and Shn3 inh set2 71.
CCOC(=O)c1cnc(SCc2ccc(Cl)c(Cl)c2)nc1N1CC1 was read as Shn3 inh set2 31.
Screening N#CC(C#N)=C(C#N)c1ccc(Nc2ccccc2)cc1 returned Calb FLC 6, CSC inhib 93*, PfHsp90 yeast 2 0 and Shn3 inh set2 4.
Screening C1=CC(Cc2cncs2)c2ccccc21 (configuration not stated) returned Beta cell apopt -6, CSC inhib -13, PfHsp90 yeast 2 -4 and Shn3 inh set2 -20.
COCCn1c(O)c(/C=N/NC(=O)CSC(=S)N2CCCC2)c(=O)[nH]c1=S was read as Beta cell apopt -2, PfHsp90 yeast 2 -8 and Shn3 inh set2 -10.
For Nc1ccccc1N=Cc1c(O)n(CCC2=CCCCC2)c(=O)[nH]c1=O the results were Beta cell apopt 97*, Calb FLC 17, CSC inhib 96*, PfHsp90 yeast 2 -9 and Shn3 inh set2 -29.
O=c1[nH]c(=O)n(-c2ccccc2F)c(O)c1C=NCCC1=CCCCC1 was read as Beta cell apopt -4, Calb FLC 34, CSC inhib -15, PfHsp90 yeast 2 -60 and Shn3 inh set2 -4.
For CC(=O)OC1CC2OC3C=C(C)CCC3(C)C1(C)C21CO1 (configuration not stated) the results were Shn3 inh set2 98*.
Screening C[C@@H]1CN([C@@H](C)CO)C(=O)CCCn2nncc2CO[C@H]1CN(C)C(=O)Oc1ccccc1 returned Shn3 inh set2 7.
Screening O=C(N/N=C/c1c(O)n(CCC2=CCCCC2)c(=O)[nH]c1=O)c1ccccc1 returned Beta cell apopt 8, Calb FLC 26, CSC inhib 16, PfHsp90 yeast 2 2 and Shn3 inh set2 -14.
Screening CC(C)(C)c1ccc(CSc2cnn(C(C)(C)C)c(=O)c2Cl)cc1 returned Beta cell apopt 110*, Calb FLC 84*, CSC inhib 33, PfHsp90 yeast 2 17 and Shn3 inh set2 85.
